Among the data in PubChem BioAssay (NCATS) are outcome values, retold here.

Structures are written as SMILES. The source made the active and inactive calls. Calls follow the shape of the dose curve; as a rule, active = well fitted activation curve with a large enough effect; inconclusive = small, poorly fitted or top-dose-only effect, or effect the other way; inactive = flat fitted curve, though single readings scatter.

The test in a line: Cellular Toxicity (caspase-3) Renal Proximal Tubule (AID 667).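 Also: cells exposed to compound for 16 hours at 37 °C before detection.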 Conditions: renal proximal tubule cells; series mostly up to 91.7 µM. The text has this:
NIH Chemical Genomics Center [NCGC]
NIH Molecular Libraries Screening Centers Network [MLSCN]
National Institutes of Environmental Health Sciences [NIEHS]
National Toxicology Program [NTP]
We have developed a 1536-well cell-based assay for quantitative high throughput screening (qHTS) against a number of cell lines to determine in vitro caspase 3/7 activity of small molecules. This particular assay uses the primary kidney proximal tubule cells freshly isolated from rat.
NCGC Assay Protocol Summary:
The Caspase-Glo 3/7 assay (Promega) is a homogeneous method to measure caspase-3 and caspase-7 activities in cultured cells. The quantitation of caspase 3/7 activity is based on the cleavage of a peptide-aminoluciferin substrate. After caspase cleaves the substrate the free aminoluciferin is liberated and serves as the substrate of luciferase, which generates the light. The luminescent signal is proportional to the amount of caspase 3/7 activity present.
Using the Caspase-Glo 3/7 assay, the amount of caspase 3/7 activity was measured in the rat kidney proximal tubule cells with complete culture medium following compound treatment for 16 hours. The assay was performed in opaque white 1536-well plates. In the screen, staurosporine and doxorubicin were used as positive controls. Library compounds were measured for their ability to cause the activation of caspase 3/7 in the cell line, as reflected by an increase in luminescence signal, in a concentration-dependent manner. Data were normalized to the controls for basal activity (DMSO only) and 100% stimulation (10 uM staurosporine). AC50 values were determined from concentration-response data modeled with the standard Hill equation.
qHTS protocol for caspase 3/7 assay in rat kidney proximal tubule cells
[Step] [Parameter] [Value] [Description]
1. Reagent; 5 uL; 1000 rat kidney proximal tubule cells/well
2. Time; 5 hr; 37 °C incubation
4. Controls; 23 nL; doxorubicin 7 pM to 100 uM & staurosporine 1.4 pM to 20 uM
5. Time; 16 hr; 37 °C incubation
6. Reagent; 5 uL; Caspase-Glo 3/7 reagent
7. Time; 1 hr; Room Temperature
8. Detection; Luminescence; Viewlux plate reader
Keywords: caspase 3/7, apoptosis, rat kidney proximal tubule cells, luminescence, NTPHTS, NTPHTS_NCGC, NIEHS, EPA, DSSTox, MLSMR, MLSCN, NIH Roadmap, qHTS, NCGC
For `CN1CSC(=S)N(C)C1`, the molecule was classed as inactive.

`CC(=O)CCC(C)=O`: the call was inactive.

For the molecule `ClC(Cl)(Cl)C(Cl)(Cl)Cl`, the molecule was classed as inactive.

As to `N#CC(Br)Br`, the molecule was called inactive.

As for `C[N+](=O)[O-]`, the molecule was called inactive.

As to `C/C=C/C=O`, the molecule was classed as inactive.

Take `O=P(OCCCl)(OCCCl)OCCCl`: the molecule was called inactive.

Take `Nc1cc(Cl)ccc1O`: the molecule was called inactive.

As for `CC(C#N)CCC#N` (stereo not given), the molecule was classed as inactive.

Turning to `COc1ccc(C=O)cc1`, the molecule was called inactive.

Consider `C=CCO`, for which the result was inactive.

With `Cc1cccc(C)c1N`, the molecule was classed as inactive.

In the case of `CCN(CC)CCO`, the molecule was called inactive.

Take `O=C(O)c1cc(Cl)ccc1Cl`: the molecule was classed as inactive.

As to `CC12CC1(C)C(=O)N(c1cc(Cl)cc(Cl)c1)C2=O` (stereo not given), the molecule was called inactive.

As to `ClCCBr`, the call was inactive.

As for `O=[N+]([O-])/C=C/c1ccccc1`, the molecule was called inactive.

`O=C(Cl)OCc1ccccc1`: the call was inactive.

In the case of `[C-]1=CC=CC1.[C-]1=CC=CC1.[Cl-].[Cl-].[Ti+4]`, the outcome was inactive.

Regarding `C=CCCl`, the molecule was called inactive.

Regarding `C=COC(C)=O`, the result was inactive.

In the case of `CN(C)C(=O)Nc1cccc(C(F)(F)F)c1`, the result was inactive.

For `O=[N+]([O-])CCO`, the outcome was inactive.

`O=C(O)C(Br)CBr` (stereo not given): the outcome was inactive.

Turning to `CC(C)C#N`, the call was inactive.

With `N#CC(O)c1ccccc1` (stereo not given), the molecule was called inactive.

Take `CCN(N=O)C(N)=O`: the result was inactive.

`O=[N+]([O-])c1cc(Cl)c(Cl)cc1Cl`: the call was inactive.

As for `CCNCC`, the outcome was inactive.

Consider `Oc1cccc(Cl)c1Cl`, for which the result was inactive.

For `Brc1ccc(Oc2ccc(Br)cc2Br)c(Br)c1`, the molecule was called inactive.

`CC(C)(C)c1ccccc1O`: the outcome was inactive.

`c1ccc(Nc2ccc(Nc3ccccc3)cc2)cc1`: the molecule was classed as inactive.

Take `CCSC(=O)N1CCCCCC1`: the result was inactive.

`C1CC2OC2CC1C1CO1` (stereo not given): the molecule was called inactive.

As for `c1ccc(N=NNc2ccccc2)cc1`, the outcome was inactive.

Regarding `Clc1ccc(Cl)c(Cl)c1`, the call was inactive.

`ClC(Cl)Br`: the outcome was inactive.

In the case of `O=C(O)C(Cl)(Cl)Br`, the molecule was classed as inactive.

Regarding `Cc1cc(-c2cc(C)c(N)c(C)c2)cc(C)c1N`, the call was inactive.
